A short description of assay [1]: STM_H9_OrnCyssISnorm_ratio: Stemina devTOX quickPredict H9 human embryonic stem cell (hESC)-based Assay for Ornithine (ORN):Cystine (CYSS) Ratio (AID 2283714). In short, it runs like this:
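H9 hESC, 72h, q24h re-dose; last-day media → acetonitrile deproteinization → UPLC-HRMS. ORN:CYSS ratio from isotope-normalized EIC areas, vs 0.1% DMSO; MTX references on each plate.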

Assay [2] can be described thus: CEETOX_H295R_MTT_cell_viability: Viability Assessment in the CeeTox HT-H295R MTT Assay (AID 2283718; active means hit-call score of the fitted dose curve at least 0.9, where 1 is the maximum; inactive means score below 0.9;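 on AC50: curve fitted both ways so AC50 may mark viability loss or gain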). An outline of the steps:
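H295R cells prestimulated 48 h with 10 uM forskolin, then exposed 48 h to test chemical (0.1% DMSO final). Viability by MTT (0.5 mg/ml, 4 h, 37 C), absorbance 570/650 nm; percent change versus DMSO, bidirectional fit.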

Assay [3] is described as follows: Tanguay_ZF_120hpf_ActivityScore_legacy: (Legacy) Oregon State University Tanguay Lab 120 Hour Post-fertilization zebrafish Assay Score for Activity (AID 2283742).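 On AC50: dechorionated Tropical 5D wild-type zebrafish embryos held singly per well; static exposure from 6 hpf until 120 hpf at 28 °C.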 In short, it runs like this:
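In this whole-embryo screen, dechorionated zebrafish were exposed from 6 hpf until 120 hpf at 28C under a 0.64% DMSO vehicle. Developmental malformations and death were recorded by brightfield microscopy as binary endpoints.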

Assay [4] deals with zebrafish Androgen Receptor (AR), gene 100005148. The assay can be described thus: ATG_zfAR_XSP1: Attagene TRANS-FACTORIAL Multi-Species (XSP1) HepG2 Assay for zebrafish Androgen Receptor (AR) (AID 2283771). An outline of the steps:
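Gain-of-signal versus DMSO was measured as reporter transcripts quantified by RT-PCR, fluorescent labelling and capillary electrophoresis after 24 h chemical exposure. The cells were HepG2 expressing a chimeric zebrafish AR-GAL4, co-stimulated with 3 nM 6-alpha-fluorotestosterone.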

Assay [5] has as its target zebrafish Estrogen Receptor (ESR1), esr1 (gene 259252) (UniProt P57717). The assay can be described thus: ATG_zfER1_XSP1: Attagene TRANS-FACTORIAL Multi-Species (XSP1) HepG2 Assay for zebrafish Estrogen Receptor (ESR1) (AID 2283772). An outline of the steps: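 Exogenous chimeric receptor-GAL4 activity is measured in transiently transfected human HepG2 liver cells after 24 h compound exposure. Reporter transcripts are detected by RT-PCR and fluorescent capillary electrophoresis, analysed for signal gain relative to DMSO.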

For assay [6], the system named is zebrafish Estrogen Receptor (ESR2B), gene 317733. In words: ATG_zfER2b_XSP1: Attagene TRANS-FACTORIAL Multi-Species (XSP1) HepG2 Assay for zebrafish Estrogen Receptor (ESR2B) (AID 2283773). An outline of the steps: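 Human hepatoma HepG2, transiently transfected with multi-reporter units; exogenous zebrafish ESR2B-Gal4 activity measured. Exposure 24 h alongside 3 nM 6-alpha-fluorotestosterone to partly stimulate AR.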

For assay [7], the system named is frog Estrogen Receptor (ESR2), gene 100174814. The assay can be described thus: ATG_frER2_XSP1: Attagene TRANS-FACTORIAL Multi-Species (XSP1) HepG2 Assay for frog Estrogen Receptor (ESR2) (AID 2283774). In short, it runs like this:
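Multiplexed TRANS-format reporter assay in human hepatoma HepG2: chimeric nuclear receptor-Gal4 activity reported as mRNA induction at 24 h, detected by fluorescent RT-PCR products on capillary electrophoresis and fitted upward from DMSO baseline.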

Assay [8] is described as follows: ACEA_AR_agonist_AUC_viability: ACEA Biosciences xCELLigence Real-Time Cell Analysis on Androgen Receptor Agonism for Viability (AID 2283775).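 On AC50: viability read 80 hours after compound addition.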 In short, it runs like this:
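22Rv1 cells; impedance growth kinetics; 8-pt 1:4 dilutions from 100 uM top final, ≤0.5% DMSO; n = 2; 80 h read; AUC viability, loss-of-signal vs DMSO.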

Assay [9] in a line: ACEA_AR_antagonist_AUC_viability: ACEA Biosciences xCELLigence Real-Time Cell Analysis on Androgen Receptor Antagonism for Viability (AID 2283776).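 Further: 22Rv1 human prostate cancer cells growing on impedance electrode plates; area under impedance growth curve at 80 h after dosing as viability; hits lower the growth signal relative to DMSO meaning cytotoxicity.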 In short, it runs like this:
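22Rv1 prostate cells, continuous dosing up to 100 uM final (0.5% DMSO max), duplicate plates. Growth measured by impedance; AUC at 80 h, loss of signal vs DMSO.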

The nature of assay [10]: ArunA_CellTiter_hNC: Viability Assessment in the ArunA Biomedical's Oris Neural Crest (hNC) Cell Migration Assay (AID 2283752). An outline of the steps: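 After a 72 h chemical exposure, viability of hNC cells is read with CellTiter Aqueous One and fitted as signal loss relative to DMSO. Cells were seeded at 60,000/well on Matrigel and cultured 16 h at 37 C beforehand.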

The nature of assay [11]: ArunA_CellTiter_hNP: Viability Assessment in the ArunA Biomedical's Oris Neural Crest (hNC) Cell Migration Assay (AID 2283753). In short, it runs like this:
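Viability read with CellTiter 96 Aqueous One after 72 h chemical exposure of human hNP1 neuroprogenitors, which were plated on Matrigel in LIF/bFGF medium 16 h beforehand. Endpoint fitted in positive direction relative to DMSO.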

Assay [12] in a line: ArunA_Migration_hNP: ArunA Biomedical's Oris Neuroprogenitor (hNP) Cell Migration Assay (AID 2283754). An outline of the steps: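 Readout is calcein-AM fluorescence (ex494/em517) of cells migrating into the detection zone, relative to DMSO. hNP1 cells (H9-derived) grown on Matrigel behind stoppers 16 h, then stoppers pulled and chemical applied 72 h; cytochalasin D as control.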

The nature of assay [13]: ArunA_Migration_hNC: ArunA Biomedical's Oris Neural Crest (hNC) Cell Migration Assay (AID 2283755). In short, it runs like this: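 Calcein-AM fluorescence (ex494 nm/em 517 nm) in the stopper-defined detection zone quantifies migration of hNC cells after 72 h chemical exposure; 60,000 cells/well plated on Matrigel with LIF and bFGF, 16 h pre-incubation. DMSO baseline.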

Assay [14] is described as follows: ArunA_NOG_NucleusCount: ArunA Biomedical's Neurite Outgrowth (NOG) Assay for Nucleus Count (AID 2283756). An outline of the steps: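 Viable neuron count, from Hoechst nuclei passing size and intensity gates, imaged at 20x on differentiated H9-derived human neurons. Exposure lasted 48 h from seeding; activity was scored relative to DMSO.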
The nature of assay [15]: ArunA_NOG_NeuriteLength: ArunA Biomedical's Neurite Outgrowth (NOG) Assay for Neurite Length (AID 2283757). An outline of the steps:
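Total neurite length per neuron, from traced βIII-tubulin-labelled processes longer than 10 um on viable Hoechst-gated cells, was scored as decrease from DMSO. Cells were hESC (H9)-derived neurons given 48 h chemical exposure immediately after seeding.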

Assay [16] can be described thus: ArunA_NOG_NeuritesPerNeuron: ArunA Biomedical's Neurite Outgrowth (NOG) Assay for Neurites Per Neuron (AID 2283758). In short, it runs like this:
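Differentiated human H9-derived neurons exposed to chemicals for 48 h from seeding, then stained with Hoechst and βIII-tubulin/DyLight 488. Automated imaging counted neurites (processes >10 um) per valid neuron; loss of signal versus DMSO scored.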

A short description of assay [17]: ArunA_NOG_BranchPointsPerNeurite: ArunA Biomedical's Neurite Outgrowth (NOG) Assay for Branch Points Per Neurite (AID 2283759). An outline of the steps: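 Automated image analysis traced neurites (processes >10 um) from valid cell bodies after Hoechst and βIII-tubulin staining. hNN cells from H9 embryonic stem cells, 48 h exposure. Fitted bidirectionally against DMSO.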

In assay [18] the target is Luciferin 4-monooxygenase (Photinus pyralis) (UniProt P08659). The assay can be described thus: CCTE_Simmons_QuantiLum_inhib_2: CCTE's Firefly Luciferase Inhibition Assay, Simmons Lab (AID 2283767).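 Further: potency for inhibitors that lower luciferase luminescence relative to DMSO.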 An outline of the steps: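 Eight test concentrations, 5 nM up to 87.5 uM final, preincubated 30min at 37C in the dark with purified luciferase (0.5% DMSO final). Detection reagent (150uM D-luciferin, 147uM dATP, 75uM CoA, pH 7.8) injected per well before kinetic luminescence read; three replicates.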
Chain of Luciferin 4-monooxygenase (Photinus pyralis) (P08659 whole entry, looked up): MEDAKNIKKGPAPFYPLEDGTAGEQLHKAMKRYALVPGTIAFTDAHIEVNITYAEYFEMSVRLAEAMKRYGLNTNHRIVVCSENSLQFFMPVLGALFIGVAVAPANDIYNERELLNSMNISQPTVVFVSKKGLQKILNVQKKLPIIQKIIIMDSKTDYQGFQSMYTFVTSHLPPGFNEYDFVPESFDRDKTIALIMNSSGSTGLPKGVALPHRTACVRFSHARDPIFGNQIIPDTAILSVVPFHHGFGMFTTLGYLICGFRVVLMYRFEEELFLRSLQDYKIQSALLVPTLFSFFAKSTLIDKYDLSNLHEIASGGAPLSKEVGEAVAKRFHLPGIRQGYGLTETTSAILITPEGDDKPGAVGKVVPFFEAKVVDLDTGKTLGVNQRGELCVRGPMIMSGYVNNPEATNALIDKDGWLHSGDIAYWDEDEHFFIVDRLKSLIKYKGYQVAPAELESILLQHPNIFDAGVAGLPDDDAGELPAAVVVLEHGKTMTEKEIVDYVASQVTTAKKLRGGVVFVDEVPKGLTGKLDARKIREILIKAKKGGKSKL

Assay [19] has as its system chicken Androgen Receptor (AR), gene 422165. In words: ATG_chAR_XSP1: Attagene TRANS-FACTORIAL Multi-Species (XSP1) HepG2 Assay for chicken Androgen Receptor (AR) (AID 2283768). In short, it runs like this: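 Reporter mRNA read by RT-PCR with fluorescent labelling and capillary electrophoresis 24 h after chemical dosing of transiently transfected HepG2 cells. Chicken AR-Gal4 chimera, partially stimulated with 3 nM 6-alpha-fluorotestosterone; activity fitted upward relative to DMSO.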

The subject of assay [20] is frog Androgen Receptor (AR), gene 399456. In words: ATG_frAR_XSP1: Attagene TRANS-FACTORIAL Multi-Species (XSP1) HepG2 Assay for frog Androgen Receptor (AR) (AID 2283770). How it is done:
ATG_XSP1_multi-species_TRANS is a cell-based, multiplexed assay created by modifying the existing Attagene TRANS-FACTORIAL system to include a panel of nuclear receptors from some or all the following species: human (Homo sapiens), mouse (Mus musculus), frog (Xenopus laevis), zebrafish (Danio rerio), chicken (Gallus gallus), and turtle (Chrysemys picta). The ECOTOX-FACTORIAL format uses HepG2, a human liver cell line, with measurements taken at 24 hours after chemical dosing in a 24-well plate. Xsp1 included 3 nM 6-alpha-fluorotestosterone to partially stimulate the androgen receptor.ATG_frAR_XSP1 is one of 29 assay components measured or calculated from the ATG_XSP1_multi-species_TRANS assay. It is designed to make measurements of mRNA induction, a form of inducible reporter, as detected with fluorescence intensity signals by Reverse transcription polymerase chain reaction (RT-PCR) and Capillary electrophoresis technology.The assay endpoint ATG_frAR_XSP1 was analyzed in the positive analysis fitting direction relative to DMSO as the negative control and baseline of activity. […] Furthermore, this assay endpoint can be referred to as a primary readout, because this assay has produced multiple assay endpoints where this one serves a reporter gene function. […]

AC50 and outcome data for nine compounds are collected here from PubChem BioAssay (EPA / NIEHS).

Inconclusive results are not listed. Activity calls are given as the source filed them. How the source made its calls, unless noted: active means hit-call score of the fitted dose curve at least 0.9, where 1 is the maximum; inconclusive means response in the unintended direction; inactive means score below 0.9.

Chain of zebrafish Estrogen Receptor (ESR1), esr1 (gene 259252) (P57717 whole entry, looked up, the tested form may be a part): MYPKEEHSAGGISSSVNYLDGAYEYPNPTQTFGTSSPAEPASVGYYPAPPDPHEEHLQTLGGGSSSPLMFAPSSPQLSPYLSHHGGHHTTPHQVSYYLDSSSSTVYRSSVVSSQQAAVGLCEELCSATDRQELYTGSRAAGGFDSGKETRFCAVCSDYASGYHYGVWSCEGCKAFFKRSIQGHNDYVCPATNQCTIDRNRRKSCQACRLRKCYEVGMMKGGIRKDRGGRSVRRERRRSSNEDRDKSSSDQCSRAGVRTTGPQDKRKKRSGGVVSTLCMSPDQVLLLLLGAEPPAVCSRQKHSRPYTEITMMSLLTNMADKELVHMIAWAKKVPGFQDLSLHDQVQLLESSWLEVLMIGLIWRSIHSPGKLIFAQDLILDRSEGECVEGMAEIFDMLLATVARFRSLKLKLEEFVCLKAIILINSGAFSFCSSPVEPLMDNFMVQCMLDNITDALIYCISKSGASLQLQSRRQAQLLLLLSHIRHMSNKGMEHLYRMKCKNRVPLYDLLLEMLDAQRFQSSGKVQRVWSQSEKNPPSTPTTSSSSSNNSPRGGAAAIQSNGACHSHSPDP

As a reminder, the AC50 is the concentration at which the activity in the assay is half-maximal. Take `OC(c1ccc(Cl)cc1)(c1cncnc1)c1ccccc1Cl` (centres undefined): the concentration at half-maximal activity (AC50) in assay [1] is 77.7 µM (active); in assay [2], 77.2 µM (active); in assay [5], 26.4 µM (active); in assay [6] it was 8.4 µM (active); in assay [7], 4.32 µM (active); in assay [8] it was 72 µM (active). Besides, the AC50 in [9] is 67.8 µM (active). The outcome in [3] and in assay [4] was inactive.
As to `CCNc1nc(Cl)nc(NCC)n1`, the result in assay [1], in assay [2], in assay [3], in assay [8] and in assay [9] was inactive.
Regarding `N#Cc1nn(-c2c(Cl)cc(C(F)(F)F)cc2Cl)c(N)c1S(=O)C(F)(F)F` (centres undefined), the AC50 in [1] is 81.7 µM (active); in assay [10], 43.8 µM (active); in [11], 36.8 µM (active); in [12], 50 µM (active); in assay [13], 30.9 µM (active); in assay [14] it was 23.2 µM (active). In addition, the AC50 in assay [15] was 31.8 µM (active); in [16] it was 32 µM (active); in assay [8], 40.6 µM (active); in assay [9], 31.2 µM (active). Besides, the compound was classed as inactive in [3] and in [17].
With `CCCC1COC(Cn2cncn2)(c2ccc(Cl)cc2Cl)O1` (centres undefined), the AC50 in assay [1] was 57.5 µM (active); in assay [3], 42.8 µM (active); in assay [18], 14.4 µM (active); in [6], 27.6 µM (active); in assay [7], 27 µM (active); in [9], 74.8 µM (active). Besides, the call in assay [2], in [5] and in assay [8] was inactive.
As for `COC(=O)c1ccccc1C(=O)OC`, the outcome in [1], in assay [2], in assay [3] and in assay [9] was inactive.
On to `CC(C)(C)c1ccc(CSc2cnn(C(C)(C)C)c(=O)c2Cl)cc1`, for which the AC50 is 0.091 µM (active) in [1]; 40.3 µM (active) in assay [3]; 0.0196 µM (active) in assay [12]; 0.0516 µM (active) in assay [13]; 16 µM (active) in assay [8]; 26.9 µM (active) in assay [9]. Further, the result in assay [10], in assay [11], in [14], in assay [17], in [19] and in [4] was inactive. Further, the compound was classed as inactive in assay [5], in assay [6] and in assay [7].
Consider `CCc1nn(C)c(C(=O)NCc2ccc(C(C)(C)C)cc2)c1Cl`, for which the half-maximal activity concentration (AC50) in assay [1] was 1.55 µM (active); in [3] it was 2.81 µM (active); in assay [8] it was 25.3 µM (active); in assay [9] it was 19.4 µM (active).
`COC(=O)N(OC)c1ccccc1COc1ccn(-c2ccc(Cl)cc2)n1`: the AC50 in [1] is 0.806 µM (active); in assay [3] it was 0.409 µM (active); in assay [8], 25.9 µM (active); in assay [9] it was 26.8 µM (active). The outcome in [19], in [5], in assay [6] and in assay [7] was inactive.
On to `C#CCOS(=O)OC1CCCCC1Oc1ccc(C(C)(C)C)cc1` (centres undefined), for which the half-maximal activity concentration (AC50) is 2.89 µM (active) in [1]; 2.11 µM (active) in assay [20]; 166 µM (active) in assay [5]; 80.1 µM (active) in assay [6]; 25.8 µM (active) in assay [7]; 44.7 µM (active) in assay [8]. For the same compound, the AC50 in assay [9] is 21.7 µM (active). The call in assay [3] was inactive.
